Screening data (PubChem BioAssay)
D1 ag = human D1 receptor agonism | P21728 | HEK293 T-REx D1 cells, calcium flux, agonist mode | AID 504660 | activation, % at 2 µM | 360,000 compounds, 1% hits; in the data active = activation above about 30%; also: 0% is about no effect
Target sequence (P21728 whole entry, looked up): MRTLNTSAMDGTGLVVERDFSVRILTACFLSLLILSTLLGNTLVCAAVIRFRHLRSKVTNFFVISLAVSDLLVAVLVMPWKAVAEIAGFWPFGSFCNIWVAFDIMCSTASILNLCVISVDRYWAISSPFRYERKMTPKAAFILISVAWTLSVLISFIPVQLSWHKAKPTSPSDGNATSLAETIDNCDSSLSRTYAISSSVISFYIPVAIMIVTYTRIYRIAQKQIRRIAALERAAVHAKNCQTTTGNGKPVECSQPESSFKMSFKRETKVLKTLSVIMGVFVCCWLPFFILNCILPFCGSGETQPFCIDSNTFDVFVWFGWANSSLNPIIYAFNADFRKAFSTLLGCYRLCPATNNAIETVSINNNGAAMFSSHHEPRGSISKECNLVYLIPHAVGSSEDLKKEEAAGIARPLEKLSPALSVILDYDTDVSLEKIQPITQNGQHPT
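Inducible HEK293 T-REx D1 cells, force-coupled to calcium signalling, were plated at 4000 cells/well with tetracycline and held overnight at 30 C. After no-wash calcium dye loading, compound-evoked calcium rise over 180 s flagged agonists.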
D3 ag = activates the human D3 dopamine receptor; D3R DiscoveRx beta-arrestin cells, luminescence, 90 min; P35462; max activation, %; 410,000 compounds, 0.58% hits; in the data active = max activation above about 30%; also: 0% is about no effect
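Agonist-mode cell screen: cells plated at 1500/well and incubated overnight at 37 °C, then exposed to library compounds for 90 min at 37 °C. Detection reagent was added for 30–60 min at room temperature, and luminescence was read.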
D1 antag = blocks dopamine activation of the human D1 receptor; HEK293 TREx D1 cells, calcium flux, dopamine EC80; active compounds read low; activity change, negative = inhibition, % at 10 µM; 360,000 compounds, 3.2% hits; AID 504652; in the data active = activity change below about -30%; also: % is scaled to controls: 0 for no effect and ±100 for the full control effect
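Cells carrying a force-coupled, tetracycline-inducible human D1 receptor report calcium flux. Each well gets a 10 s baseline, compound with 180 s monitoring, then an EC80 dopamine stimulus with a second 180 s kinetic read.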
D1 potentiator = enhances dopamine response at the human D1 receptor | HEK293 TREx D1 cells, calcium flux, dopamine EC20 potentiation | potentiation, % at 10 µM | 360,000 compounds, 0.036% hits | AID 504651; in the data active = potentiation above about 30%; also: 0% is about no effect
D3 antag = D3 dopamine receptor (human) antagonism; P35462; D3R cells, DiscoveRx beta-arrestin luminescence, antagonist mode; active compounds read low; max response, negative = inhibition, %; 360,000 compounds, 2.5% hits; AID 652054; in the data active = max response below about -50%; inconclusive = no clear call, values can overlap the other calls; also: % is scaled to controls: 0 for no effect and ±100 for the full control effect
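Cells expressing the human receptor were seeded at 1500 cells/well, incubated overnight at 37 degrees C in 5% CO2, then exposed to library compounds with dopamine controls for 90 minutes at 37 degrees C before luminescent detection.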
Chronic BCR inh = inhibitors of chronic active B-cell receptor signaling. ABC-DLBCL IkBa-CBG/CBR reporter, luminescence ratio, 4 h. 340,000 compounds, 0.05% hits. Potency, µM (series often up to 46.1 µM), for inactives: at the top dose activity change, negative = inhibition, usual class: inhibitors; active = well fitted inhibition curve with a large enough effect in the signal ratio, with a control signal flat, not every such curve was filed as active; inconclusive = small, poorly fitted or top-dose-only effect, or effect the other way, or a change in a side signal; the % refers to the signal ratio;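 also: potency is read from the fitted curve at half-maximal effect; plate controls were basal doxycycline-induced cells for no effect and cells given 10 µM MG132 for full effect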
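Concentration-response series (up to 46 uM) were applied to TMD8 dual-reporter cells for 4 h at 37C with doxycycline. Green/red ratio, after filter-overlap correction, defined %Activity; red signal alone was normalised to basal cells and zero luminescence.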
The depositor's hits bear a star; ? = inconclusive; / = no result shown. In the library only some 6% were active in any assay of this set; here they are far more common.

SMILES	D1 ag	D3 ag	D1 antag	D1 potentiator	D3 antag	Chronic BCR inh
CC12CCC(C(=O)N(CSC(=S)N/N=C\c3ccccc3Cl)C1=O)C2(C)C (stereo not given)	2	2	-5	-3	-8	?
Cc1c(C(=O)OCCN2CCCCC2)oc2ccccc12	2	-4	-5	1	-61*	?
O=C(Nc1nc(-c2ccccn2)cs1)c1cc(S(=O)(=O)N2CCOCC2)ccc1F	0	-28	-12	1	-77*	3%
CCCCN(CC)C(=O)CCn1c(=O)c2cccn2c2cccnc21	2	4	4	4	/	/
CCOc1ccc(Cl)cc1CNCCNCC(C)O (stereo not given)	2	-33	3	-2	-71*	-6%
CC(=O)N1CCc2cc(Br)cc(S(=O)(=O)NCCCN3CCCC(C)C3)c21 (stereo not given)	0	-5	-2	-3	-60*	?
CCOc1ccc(NC(=O)c2nn(C)c3c2COc2ccccc2-3)cc1	4	55*	-19	-1	/	/
O=c1[nH][nH]c(C(F)(F)F)c1C=NCc1cccc(Cl)c1	-2	-4	/	-1	-88*	-9%
c1ccc2c(c1)CCN(c1ncnc3nc[nH]c13)C2	2	3	0	1	0	-15%
COC(=O)c1ccccc1NC(=O)Cn1cnc2cc(C)c(C)cc21	38*	23	-16	-4	15	?
Cc1cc(C(=O)N2CCCC2(C)C(=O)NCC(C)C)nn1C(C)(C)C (stereo not given)	/	-5	/	/	0	/
Nc1sccc1C(=O)NC1CC1	/	-1	/	/	2	/
COc1ccc(C2CCCN2C(=S)Nc2ccc(C)cc2C)cc1OC (stereo not given)	2	-1	-38*	-3	-4	-17%
C[C@H]1CCC[C@@]2(O[C@@H](CCO)C[C@H](O)[C@H]2O)O1	/	8	/	/	-9	/
Cc1cccc(NC(=O)Cn2cc(S(=O)(=O)N3CCCC3)c(S(=O)(=O)N3CCCC3)c2)c1C	2	0	0	-1	/	/
CCSc1ccc2c(c1)N(CCCN1CCN(C)CC1)c1ccccc1S2	19	-84	-91*	-5	-87*	?
CCC(=O)Nc1ccc(-c2nnc3c4ccccc4c(C)nn23)cc1	-1	-4	-39*	-7	/	/
CC(=O)c1cccc(OCC(O)CNCCc2ccc(Cl)cc2)c1 (stereo not given)	26	-6	-6	-1	1	-1%
COC(=O)C1=C(C)NC(C)=C(C(=O)OCCCN2CCC(c3ccccc3)(c3ccccc3)CC2)C1c1cccc([N+](=O)[O-])c1 (stereo not given)	/	20	/	/	/	/
CC(=O)c1ccc(OCC(O)CN2CCN(c3ccccn3)CC2)cc1 (stereo not given)	2	56*	-60*	-6	-55*	0%
c1nc(NCCN2CCOCC2)c2sc3nc(N4CCOCC4)c4c(c3c2n1)CCC4	1	-4	-1	-6	?	-7%
COC(=O)C1CCN(Cc2nnc(-c3ccccc3)o2)CC1	4	81*	5	-5	19	?
CC(C)(C)OC(=O)N1CC2(CCCCC2)CC1Cc1ccc(C(F)(F)F)cc1 (stereo not given)	/	-10	/	/	-10	/
CCC(C(=O)Nc1ccc(C(=O)N2CCCC2)cc1)c1ccccc1 (stereo not given)	37*	-1	4	-6	-15	-1%
Cc1ccc(N=C2C(=S)N(c3ccc(C)cc3)C(=N)N2/N=C/c2ccc(Cl)cc2)cc1	-1	0	-23	-11	-51*	-10%
SMILES	D1 ag	D3 ag	D1 antag	D1 potentiator	D3 antag	Chronic BCR inh
O=C(CNC(=O)C1COc2ccccc2O1)N/N=C\c1ccc(Cl)cc1 (stereo not given)	-1	3	-36*	-9	-2	14%
COc1cc(C(C)=O)ccc1OCC(O)CN1CCN(c2c(C)cccc2C)CC1 (stereo not given)	7	-16	1	-3	-23	-9%
Fc1ccc(N2CCN(C3=Nc4cccc5cccc3c45)CC2)cc1	3	-7	-44*	-8	-20	?
CCOC(=O)c1c(Nc2ccc(C)cc2)nnc(-c2ccccc2)c1-c1ccccc1	-1	22	11	0	/	/
CCn1c(=O)c2sccc2n2c(CCCC(=O)Nc3ccc(C)cc3)nnc12	3	2	-5	0	/	/
COc1ccccc1C(=O)OCc1cc(=O)n2nc(C(C)C)sc2n1	1	3	0	-4	/	/
CC1=NNC(=O)C(CC(=O)Nc2ccc(Cl)c(Cl)c2)C1 (stereo not given)	3	-4	-36*	-6	15	?
CCCCCNC(=O)c1nc(-c2c(F)cccc2F)oc1-c1ccccc1	/	2	/	/	27	/
CCOc1ccc(CNCCNC(=O)c2nonc2N)cc1	2	-4	-11	0	-6	0%
O=C(CN1C(=O)COc2ccccc21)NCCCN1CCc2ccccc2C1	5	-21	2	1	-77*	5%
NS(=O)(=O)c1cc(C(=O)OCC(=O)Nc2ccccc2[N+](=O)[O-])ccc1Cl	2	6	15	3	5	-8%
Cc1ccc(S(=O)(=O)/N=C(/c2ccccc2)N2CCOCC2)cc1	2	36*	13	-5	7	2%
c1ccc(-c2ccccn2)nc1	2	13	-14	-3	-12	1%
Cc1cc(OCCN2CCCC2)ccc1[N+](=O)[O-]	6	-23	-5	-2	-63*	-1%
CCOC(=O)c1c(C)[nH]sc1=S	1	-4	16	3	?	-9%
Clc1ccc(-c2ccc(CN3CCCCC3)o2)cc1	4	-6	7	-3	-106*	-2%
CCCCOC(=O)/C(C#N)=C/c1ccc(-c2ccc(Br)cc2)o1	5	-12	-7	-1	/	/
CCOc1ccc(N2CC(O)(c3ccc(F)cc3)[N+]3=C2CCCC3)cc1 (stereo not given)	4	-13	-44*	-4	-7	6%
COc1ccccc1N1CCN(C(=O)Nc2ccc(F)c(Cl)c2)CC1	2	0	-57*	-3	3	0%
COc1ccc2c(c1)c1c(c(=O)n(-c3cccc(C)c3)c(=O)n1CC(=O)NCc1ccc(C)cc1)n2C	-1	5	2	-1	/	/
CN(Cc1ccccc1F)c1ccc(S(=O)(=O)N2CCCC2)cn1	13	0	-32*	-8	11	-5%
